From PubChem BioAssay (NCATS)
Records with an inconclusive call do not appear. Entries that show only a call come without a potency. The source made the active and inactive calls. The call rests on the fitted dose curve; in most records, active means well fitted inhibition curve with a large enough effect; inconclusive means small, poorly fitted or top-dose-only effect; inactive means flat fitted curve, though single readings scatter.

System: MCC-26
Experiment: qHTS assay to identify novel small-molecules to repurpose for Merkel cell carcinoma treatment (AID 1296009); further: nearly all actives have a fitted effect of over 60% in size
Conditions: MCC and control cell lines, CellTiter-Glo viability, 72 h; series mostly up to 46 µM
Description: MCC is a rare and aggressive neuroendocrine skin cancer with limited treatment options. Approximately 80% of MCCs have the Merkel cell polyomavirus (MCPyV) DNA integrated into the host genome (virus-positive: VP-MCC) and viral oncogenes drive oncogenesis. The remaining MCCs are virus-negative (VN-MCC) and are caused by UV mutagenesis. To identify novel treatments for VP-MCC and/or VN-MCC we screened three VP-MCC cell lines (WAGA, MKL-1, MKL-2), three VN-MCC cell lines (MCC-13, MCC-26, UISO), and four immortalized, non-transformed control cell lines (HaCaT, HEK293T, CRL7250, NIH-3T3) against ~2,400 compounds in the NCGC Pharmaceutical Collection (NPC) and ~1,900 compounds in the Mechanism Interrogation PlatE (MiPE). Using cell viability as a readout (CellTiter-Glo assay) we found both overlapping and distinct drugs that can be repurposed for the treatment of VP-MCC and VN-MCC.
A high-throughput screen was conducted in 1536-well white flat bottom plates (Corning) on a Kalypsys robotic system. Cell lines WAGA, MKL-1, MKL-2, MCC-13, MCC-26, UISO, HaCaT, HEK293T, CRL7250, and NIH-3T3 were screened against 2 small molecule annotated drug libraries NPC and MIPE in dose response (8 and 11 pt. respectively) measuring cell viability after 72 hours of incubation. […] A 1,536 pintool (Kalypsys) was used to transfer 23 nL of compound in DMSO to the 1,536-well assay plates. After 72 hr incubation at 37 degree celsius, 2.5 uL of CellTiter-Glo (Promega) was dispensed into each well using a BiorapTR. Plates were incubated at room temperature for 10 min, transferred to a ViewLux (PerkinElmer) and the luminescence was recorded using an exposure time of 2 seconds. Relative luminescence units (RLUs) were normalized to in-plate controls (no cells as a positive (cytotoxicity) control, DMSO as negative control) and the normalized data was processed using NCATS in-house software.
Potency means the concentration at half of the fitted maximal effect.

Compound	Potency
NNc1ccccc1	inactive
C[C@]12CC[C@H]3[C@@H](CCC4=CC(=O)CC[C@@H]43)[C@@H]1CC[C@@H]2OC(=O)CCc1ccco1	inactive
O=c1[nH]c2ccccc2n1C1CCNCC1	inactive
CN1CC[C@]23c4c5ccc(O)c4O[C@H]2[C@@H](O)C=C[C@H]3[C@H]1C5	inactive
ClCCN1CCCC1	inactive
O=C1OC(CCN2CCCCC2)OC1(c1ccccc1)c1ccccc1 (stereo not given)	inactive
NCCc1ccc(O)cc1	inactive
Nc1ccccc1C(=O)O	inactive
CC(C)C[C@H](CN)CC(=O)O	inactive
C=C(C)[C@H]1CN[C@H](C(=O)O)[C@H]1CC(=O)O	inactive
CN(C)CCc1c[nH]c2cccc(OP(=O)(O)O)c12	inactive
C#CC(O)(C=CCl)CC (stereo not given)	inactive
CCC1(c2ccc(N)cc2)CCC(=O)NC1=O (stereo not given)	inactive
CCOP(=S)(OCC)Oc1ccc2c(C)c(Cl)c(=O)oc2c1	inactive
C=CCC1([C@H](C)CCC)C(=O)NC(=O)NC1=O	inactive
CCN[C@@H](C)Cc1ccccc1	inactive
C=CCC1(C(C)CC)C(=O)NC(=O)NC1=O (stereo not given)	inactive
CC1(C)C(C=C(Cl)Cl)C1C(=O)OC(C#N)c1cccc(Oc2ccccc2)c1 (stereo not given)	inactive
C[N+]1(CCF)[C@@H]2CC[C@H]1CC(OC(=O)C(O)(c1ccccc1)c1ccccc1)C2 (stereo not given in full)	inactive
CN1C(=O)NC(=O)C(C)(C2=CCCCC2)C1=O (stereo not given)	inactive

Compound	Potency
O=C(O)CCCc1ccc(N(CCCl)CCCl)cc1	inactive
CC(C)c1c(CN(C)C(C)Cc2ccccc2)n(C)n(-c2ccccc2)c1=O (stereo not given)	inactive
CC(C)(C)NCC(O)c1cc(Cl)c(N)c(C(F)(F)F)c1 (stereo not given)	inactive
CC(C)NC(C)C	inactive
CCN[C@H](C)Cc1cccc(C(F)(F)F)c1	inactive
CC(C)c1cccc(C(C)C)c1O	inactive
CC(C)(C)NCC(O)c1ccccc1Cl (stereo not given)	inactive
C#C[C@]1(O)CC[C@H]2[C@@H]3CCC4=CC(=O)CC[C@]4(C)[C@H]3CC[C@@]21C	inactive
COP(=S)(OC)Oc1ccc(S(=O)(=O)N(C)C)cc1	inactive
CN1C(=O)CCS(=O)(=O)C1c1ccc(Cl)cc1 (stereo not given)	inactive
NC1=NC(=O)C(c2ccccc2)O1 (stereo not given)	inactive
CC(C)N(CCC(C(N)=O)(c1ccccc1)c1ccccn1)C(C)C (stereo not given)	inactive
COc1cccc(C(=O)CCN[C@@H](C)[C@H](O)c2ccccc2)c1	inactive
CN1CC[C@]23c4c5ccc(O)c4O[C@H]2[C@@H](O)CC[C@H]3[C@H]1C5	inactive
COP(=S)(OC)SCN1C(=O)c2ccccc2C1=O	inactive
[N-]=[N+]=CC(=O)OC[C@H](N)C(=O)O	inactive
COc1cccc2c1C(=O)c1c(O)c3c(c(O)c1C2=O)C[C@@](O)(C(=O)CO)CC3OC1CC(N2CCOC(OC)C2)C(O)C(C)O1 (stereo not given in full)	0.0473 µM (active)
c1ccc(CN2CCNCC2)cc1	inactive
CCN(CC)C(=O)[C@@H]1C=C2c3cccc4[nH]cc(c34)C[C@H]2N(C)C1	inactive
Nc1ccccc1	inactive
